In all, about 220,000 compounds went through this assay and about 570 (0.26%) were called active. For the sample, actives were picked, then their nearest neighbours and some compounds at random. Values without a mark were called inactive. No stated cut-off is given here; in the data, active means inhibition above about 29%; inactive means the rest.

The experiment deals with Sphingosine 1-phosphate receptor 4 (Homo sapiens) (UniProt O95977). Description: S1P4 receptor antagonists, primary screen, cell-based (AID 1510).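 Further: 0% = wells stimulated with agonist and 100% = vehicle wells without agonist.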 Particulars: S1P4-expressing cells, antagonist mode, reporter read-out; at 4.98 µM; stronger effect = higher value.
Sphingosine 1-phosphate receptor 4 (Homo sapiens), sequence (O95977 whole entry, looked up): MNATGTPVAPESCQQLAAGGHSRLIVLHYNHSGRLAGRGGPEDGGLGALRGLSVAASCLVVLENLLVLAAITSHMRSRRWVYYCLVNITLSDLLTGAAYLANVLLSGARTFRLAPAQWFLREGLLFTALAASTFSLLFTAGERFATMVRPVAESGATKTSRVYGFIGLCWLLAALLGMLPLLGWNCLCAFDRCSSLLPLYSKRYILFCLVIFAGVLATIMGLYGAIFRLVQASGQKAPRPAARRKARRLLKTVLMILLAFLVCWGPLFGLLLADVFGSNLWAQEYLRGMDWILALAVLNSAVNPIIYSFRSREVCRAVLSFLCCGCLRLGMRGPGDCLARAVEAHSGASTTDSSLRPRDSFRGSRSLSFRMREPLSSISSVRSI
For `O=C(Nc1nc2ccc([N+](=O)[O-])cc2s1)c1ccncc1`, the inhibition is -29%.

For the compound `Cc1csc(CN(C)C(=O)CC2C(=O)NCCN2CC(C)(C)C)n1` (centres undefined), the inhibition was 2.01%.

As for `CCOc1ccc(C(=O)Nc2cccc(-c3ccc4nncn4n3)c2)cc1`, the inhibition is 0.94%.

As to `Cc1cc2oc(C(=O)Nc3c(C)n(C)n(-c4ccccc4)c3=O)c(C)c2cc1Cl`, the inhibition was 29.2% (active).

For the compound `COc1ccc(C(=O)NCc2nnc(SCCOc3ccccc3)n2C)cc1`, the inhibition is -1.19%.

Take `Cn1nnnc1NCc1ccc(Cl)c(Cl)c1`: the inhibition is 4.37%.

For the compound `Fc1ccc(Nc2nnns2)cc1`, the inhibition is -8.7%.

`O=C(NCc1ccc2c(c1)OCO2)c1ccc2c(c1)C(=O)N(CC1CCCO1)C2=O` (centres undefined): the inhibition is 4.48%.

On to `NC(=O)N/N=C\c1cccs1`, for which the inhibition is -18.6%.

`Nc1nnc(SCC(=O)Nc2ccc3nc(SCC(=O)Nc4ccccc4)sc3c2)s1`: the inhibition is -10.8%.

Take `CC(=O)Nc1nonc1-c1nc2ccccc2n1Cc1ccccn1`: the inhibition is -6.67%.

For `COc1cccc(NC(=O)c2nn(-c3ccc(OC)cc3OC)c(=O)c3ccccc23)c1`, the inhibition was -8.83%.

Take `C=CS(=O)c1sc(Cl)c(N2CCOCC2)c1[N+](=O)[O-]` (centres undefined): the inhibition is 46.3% (active).

For `CCCc1nc2c(C)cc(-c3nc4ccccc4n3C)cc2n1Cc1ccc(-c2ccccc2C(=O)O)cc1`, the inhibition is -1.52%.

As for `CN(C)c1ccc(/C=C/C(=O)c2ccc(C(C)(C)C)cc2)cc1[N+](=O)[O-]`, the inhibition was -10.1%.

For the compound `Cc1ccc(Oc2cc(NC(=O)CCCn3nc(C)c([N+](=O)[O-])c3C)cc([N+](=O)[O-])c2)cc1`, the inhibition was -12.2%.

Regarding `O=C(Nc1ccccc1Cc1ccccc1)c1ccc2c(c1)SC1=NS(=O)(=O)CCN12`, the inhibition was -10.9%.

Consider `CC(C)C(C)(C#N)NC(=O)CSc1nncn1-c1ccccc1` (centres undefined), for which the inhibition was -9.99%.

As for `O=C(CC(O)(C(F)(F)F)C(F)(F)F)Nc1ccc(Cl)c(Cl)c1`, the inhibition is 33.2% (active).

`CNc1ccc(SC#N)cc1`: the inhibition was 30.8% (active).

Regarding `Brc1ccc(-c2nn[nH]n2)cc1`, the inhibition is 11.9%.

For the compound `CC(C)N(C(=O)c1ccc(-c2ccccc2F)cc1)C(C)C`, the inhibition was 26.9%.

As to `Cc1cc(C)cc(OCC(=O)O/N=C(\N)Cc2ccc([N+](=O)[O-])cc2)c1`, the inhibition was -5.5%.

For the compound `O=C(O)CSc1nccn1-c1cccc(Cl)c1`, the inhibition is -14.5%.

Regarding `CC(=O)N1N=C(c2ccncc2)OC1(Cc1ccccc1)Cc1ccccc1`, the inhibition is 23.2%.

On to `Cc1nc2ccccc2n1CC(=O)N/N=C/c1cccs1`, for which the inhibition was -34.3%.

Consider `CC(C(=O)NC1CCCC1)N(c1ccc(Oc2ccccc2)cc1)S(C)(=O)=O` (centres undefined), for which the inhibition is -5.41%.

Consider `O=C1C=C(c2ccc(Cl)cc2)C(=O)N1Nc1ccccc1`, for which the inhibition was 34.7% (active).

As to `CCc1ccc2ncc(C(=O)c3ccccc3)c(N3CCOCC3)c2c1`, the inhibition is -14.8%.

On to `COc1ccc(NC(=O)COC(=O)c2ccncc2)c(OC)c1`, for which the inhibition was -5.29%.

On to `O=C(Nc1ccc(Cl)cc1)c1ccsn1`, for which the inhibition is 4.84%.

As for `O=c1c2cc3c(=O)n(CC4CCCO4)c(=O)c3cc2c(=O)n1CC1CCCO1` (centres undefined), the inhibition is 1.15%.

In the case of `Cn1c(=O)c2c(nc(N/N=C/c3cccs3)n2Cc2ccc(Br)cc2)n(C)c1=O`, the inhibition is -19.2%.

With `CC1CCCC(NC(=O)c2cccc(N3CCCC3=O)c2)C1C` (centres undefined), the inhibition was -7.04%.

For the compound `CN(C)CCNC(CC(=O)Nc1ccc(Cl)c(Cl)c1)C(=O)O` (centres undefined), the inhibition was 0.14%.

Take `Cc1nc([N+](=O)[O-])cn1CC(=O)Nc1ccc2c(c1)OCO2`: the inhibition was -4.57%.

As for `Oc1ccc(-c2nncn2-c2ccccc2)cc1`, the inhibition was -11.3%.

As to `CCc1ccc(S(=O)(=O)NCC(O)COc2ccc(OC)cc2)cc1` (centres undefined), the inhibition was 2%.

`CCNC(=O)NNC(=O)C1CC(c2cccs2)=NO1` (centres undefined): the inhibition is -2.29%.

For `Cc1cc(C(=O)Nc2c(C)n(C)n(-c3ccccc3)c2=O)cs1`, the inhibition was -8.59%.

With `Cc1ccc(NC(=O)OCc2cncs2)cc1`, the inhibition was 6.88%.

Turning to `CCCCCCCC(=O)NC(Nc1ccccc1OC)C(Cl)(Cl)Cl` (centres undefined), the inhibition is 8.46%.

For `CC(C)c1ccc(NC(=O)CCN2C(=O)c3ccc([N+](=O)[O-])cc3C2=O)cc1`, the inhibition is -5.92%.

For the compound `O=C1Nc2cc(Cl)c(Cl)cc2N(O)N1c1ccccc1Cl`, the inhibition was -11.4%.

In the case of `COc1ccc(Cl)cc1CSc1ncn[nH]1`, the inhibition was -3.23%.

Take `CC(C)Sc1nnc([C@H](Cc2ccccc2)NC(=O)OC(C)(C)C)o1`: the inhibition is -0.59%.

Turning to `Cc1cccc(N2CCN(C(=O)c3ccccc3NC(=O)C3CCCCC3C(=O)O)CC2)c1` (centres undefined), the inhibition is -7.71%.

`Cc1c(NC(=O)c2coc(=O)c(Br)c2)c(=O)n(-c2ccccc2)n1C`: the inhibition is -7.02%.

As to `Cc1cc(NC(=O)CSCc2ccccc2C)no1`, the inhibition is -4.86%.

`O=C(/C=C/c1ccc(Cl)c([N+](=O)[O-])c1)c1ccc(O)cc1`: the inhibition was 46.2% (active).

As to `Cc1cc(-c2cccs2)nc(-n2cccc2)n1`, the inhibition was -8.93%.

Regarding `Cc1cc(C(=O)CSc2nc(N)cc(=O)[nH]2)c(C)n1-c1cccc(F)c1`, the inhibition is -13.7%.

`CCN(CC)S(=O)(=O)c1ccc(C)c(NC(=O)COc2ccc(Br)cc2Cl)c1`: the inhibition is -3.44%.

For `CCOC(=O)c1sc(NC(=O)CSc2nc(O)c(Cc3ccccc3)c(=O)[nH]2)nc1C`, the inhibition was -8.89%.

`Cc1ccc(C(=O)Nc2sc(Cc3ccc4c(c3)OCO4)c(C)c2C(N)=O)cc1`: the inhibition was -11.1%.

For the compound `O=C(O)c1ccn(COc2ccc(Br)cc2)n1`, the inhibition was 3.75%.

For the compound `COc1ccc2ccccc2c1CNc1nnnn1C`, the inhibition was 6.29%.

Consider `CN(C)c1ccc(C(=S)N2CCN(C(=S)Nc3ccc(Cl)cc3)CC2)cc1`, for which the inhibition was -3.9%.

On to `CC(C)c1cc(NCc2ccccn2)n2c(nc3ccccc32)c1C#N`, for which the inhibition was 12.6%.

On to `CC(=O)Oc1c(C(=O)c2nnc(C)o2)c(=O)n(Cc2ccccc2)c2ccccc12`, for which the inhibition is -3.21%.

In the case of `COc1ccc(-c2csc(NC3OC(=O)c4ccccc43)n2)cc1` (centres undefined), the inhibition is 30.9% (active).

For `COC(=O)c1ccccc1NC(=O)C1CCN(S(=O)(=O)c2cc(OC)ccc2OC)CC1`, the inhibition is -24.9%.

Regarding `CS(=O)(=O)c1ccc(Cl)c(NC(=O)Nc2ccccc2)c1`, the inhibition was 17.2%.

`O=C(Nc1ccccc1Cl)c1ccc2nsnc2c1`: the inhibition is -7.15%.

In the case of `O=C(CC1NCCNC1=O)Nc1cc(Cl)cc(Cl)c1` (centres undefined), the inhibition was -3.46%.

Take `CC(=O)Nc1ccc(S(=O)(=O)NC2(C(F)(F)F)C(=O)Nc3c2c(=O)[nH]c(=O)n3Cc2ccccc2)cc1` (centres undefined): the inhibition is -16.6%.

Consider `CC(C)N(C)C(=O)CCc1nnc(CCc2c[nH]c3ccccc23)o1`, for which the inhibition was -1.14%.

As for `CCOc1ncccc1C(=O)N(C)CC(=O)Nc1ccc(F)cc1`, the inhibition is -7.65%.

Take `Cc1cccc(NC(=S)NC(=O)c2ccc(Br)o2)c1`: the inhibition is -1.45%.

One may read the inhibition as the change of the read-out against control, counted positive when it falls.

The values are drawn from PubChem BioAssay AID1510 (The Scripps Research Institute Molecular Screening Center, 2009).
